Experimental data published in PubChem BioAssay (EPA / NIEHS).
Where a structure was tested more than once in an assay, its records may differ in their call. Calls of active or inactive are those of the source. Rule for the calls: active = hit-call score of the fitted dose curve at least 0.9, where 1 is the maximum; inactive = score below 0.9.

Experiments:
[1] = molecular target: Transcription factor E2F1 (Homo sapiens) (UniProt Q01094); experiment: ATG_E2F_CIS: Attagene CIS-FACTORIAL HepG2 Assay for human E2F Transcription Factor 1 (AID 2282935); details: HepG2 Attagene cis-reporter, E2F reporter RNA transcripts; actives raise or lower the signal
Method in brief: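 In this cis-factorial format, endogenous factor activity drives transfected reporters in HepG2; transcripts collected at 24 h are quantified by fluorescence after RT-PCR and capillary separation.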

[2] = ATG_E_Box_CIS: Attagene CIS-FACTORIAL HepG2 Assay for human Enhancer Box (E-box) (AID 2282936); details: HepG2 E-box cis-reporter transcription, actives raise or lower the signal
Method in brief: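 Measured 24 h post-dosing in HepG2 cells transfected with multiple cis-regulated reporter units, signal being reporter mRNA induction detected by fluorescent RT-PCR with capillary electrophoresis; gain or loss fitted against DMSO.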

[3] = ATG_M_61_CIS: Attagene CIS-FACTORIAL HepG2 Assay for M61 Transcription Factor (Internal Marker) (AID 2282937); details: HepG2 Attagene CIS-FACTORIAL M61 internal marker reporter; actives raise or lower the signal
Method in brief: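 Using transiently transfected HepG2 liver cells, reporter transcript levels were assessed 24 h post-dosing by RT-PCR and capillary electrophoresis. Changes in either direction were fitted relative to DMSO controls.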

[4] = ATG_EGR_CIS: Attagene CIS-FACTORIAL HepG2 Assay for human Early Growth Response 1 (EGR1) (AID 2282938); details: HepG2 Attagene CIS-FACTORIAL EGR reporter mRNA; actives raise or lower the signal
Method in brief: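 Fluorescent capillary-electrophoresis signal of reporter cDNA fragments serves as read-out. HepG2 cells bear transiently transfected cis-promoter reporter units and are exposed 24 h; gain- or loss-of-signal is fitted against DMSO.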

[5] = ATG_M_19_CIS: Attagene CIS-FACTORIAL HepG2 Assay for M19 Transcription Factor (Internal Marker) (AID 2282939); details: HepG2 Attagene CIS-FACTORIAL M19 internal marker reporter; actives raise or lower the signal
Method in brief: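 Following a 24 h exposure, RNA from transfected HepG2 cells was reverse-transcribed, PCR-amplified with reporter-specific primers, end-labelled with 6-FAM and HpaI-digested before capillary separation. Values represent gain or loss versus DMSO.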

[6] = ATG_ERE_CIS: Attagene CIS-FACTORIAL HepG2 Assay for Estrogen Response Element (ERE) (AID 2282940); details: HepG2 ERE cis-reporter, Attagene RNA transcript; actives raise or lower the signal
Method in brief: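 HepG2, transient cis-reporter units, 24 h exposure. RNA isolated, oligo(dT) RT, reporter-specific PCR, FAM extension, HpaI cut, CE detection. Gain/loss-of-signal vs DMSO.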

[7] = ATG_Ets_CIS: Attagene CIS-FACTORIAL HepG2 Assay for human Erythroblast Transformation Specific (ETS) (AID 2282941); details: HepG2 ETS cis-reporter transcription, actives raise or lower the signal
Method in brief: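 Bidirectional fit versus DMSO of reporter mRNA signal, detected by RT-PCR and capillary electrophoresis in HepG2 cells transiently transfected with cis-element reporters and dosed 24 h.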

[8] = molecular target: Hepatocyte nuclear factor 3-beta (Homo sapiens) (UniProt Q9Y261); experiment: ATG_FoxA2_CIS: Attagene CIS-FACTORIAL HepG2 Assay for human Forkhead box A2 (FOXA2) (AID 2282942); details: HepG2 cis-reporter transcription factor activity, 24 h; actives raise or lower the signal
Method in brief: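 Fluorescence signal of reporter cDNA fragments, separated by capillary electrophoresis, reflects endogenous transcription factor activity in transfected HepG2 after 24 h. Both increases and decreases fitted against DMSO.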

[9] = ATG_FoxO_CIS: Attagene CIS-FACTORIAL HepG2 Assay for human Forkhead box O (FoxO) (AID 2282943); details: HepG2 Attagene cis-reporter, FoxO element, mRNA; actives raise or lower the signal
Method in brief: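 24 h chemical exposure, HepG2 with transient cis-MRTU transfection. RNA extraction, oligo(dT) RT, reporter-specific PCR, primer-extension labelling, HpaI digestion, CE fragment analysis; bidirectional fit, DMSO baseline.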

[10] = ATG_GATA_CIS: Attagene CIS-FACTORIAL HepG2 Assay for human GATA Binding Protein (AID 2282944); details: HepG2 GATA cis-element reporter, Attagene multiplex mRNA; actives raise or lower the signal
Method in brief: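 DMSO serves as negative control and baseline for bidirectional fitting of reporter mRNA changes. HepG2 cells bearing transiently transfected cis-promoter reporters were exposed 24 h; transcripts detected via RT-PCR and capillary electrophoresis.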

[11] = ATG_GLI_CIS: Attagene CIS-FACTORIAL HepG2 Assay for human Zinc Finger Protein GLI1 (AID 2282945); details: HepG2, Attagene cis-factorial reporter mRNA, GLI element; actives raise or lower the signal
Method in brief: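 HepG2 cells transiently transfected with cis-promoter multiplexed reporter units report endogenous transcription factor activity. After 24 h chemical exposure, reporter mRNA was quantified by RT-PCR, 6-FAM labelling, HpaI digestion and capillary electrophoresis, with bidirectional fitting against DMSO.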

[12] = molecular target: Bile acid receptor (Homo sapiens) (UniProt Q96RI1); experiment: ATG_IR1_CIS: Attagene CIS-FACTORIAL HepG2 Assay for human Nuclear Receptor Subfamily 1 Group H Member 4 (NR1H4), IR1 submotif (AID 2282946); details: IR1 reporter transcription, actives raise or lower the signal
Method in brief: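 Readout: reporter transcript levels by RT-PCR with fluorescent capillary electrophoresis, from HepG2 cells transiently transfected with multiplexed cis-regulated reporters and dosed 24 h. Gain- or loss-of-signal fitted versus DMSO negative control.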

[13] = ATG_GRE_CIS: Attagene CIS-FACTORIAL HepG2 Assay for human Glucocorticoid Response Elements (GRE) (AID 2282947); details: HepG2 GRE cis-reporter, Attagene multiplex mRNA; actives raise or lower the signal
Method in brief: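 HepG2, transient cis-reporter transfection, 24 h. Reporter mRNA: RT-PCR then CE, fluorescence. Fit both directions vs DMSO.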

[14] = ATG_ISRE_CIS: Attagene CIS-FACTORIAL HepG2 Assay for human Interferon Regulatory Factor 1 (IRF1) binding to an Interferon-Stimulated Response Element (ISRE) (AID 2282948); details: HepG2 ISRE cis-reporter (Attagene), mRNA transcription readout; actives raise or lower the signal
Method in brief: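 Uses HepG2 liver cells transfected with cis-regulated reporters and measures mRNA 24 h post-dosing through RT-PCR, primer-extension labelling and capillary electrophoresis, with DMSO as negative control.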

[15] = ATG_M_32_CIS: Attagene CIS-FACTORIAL HepG2 Assay for M32 Transcription Factor (Internal Marker) (AID 2282949); details: HepG2 Attagene cis-factorial M32 reporter, mRNA; actives raise or lower the signal;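 note: background control marker of the multiplexed CIS panel rather than a real target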
Method in brief: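 Using DMSO as baseline, bidirectional curve fits were applied to reporter mRNA signals. These came from transiently transfected HepG2 cells exposed for 24 h, with RNA analysed by RT-PCR, FAM primer extension, HpaI digestion and CE.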

[16] = ATG_M_06_CIS: Attagene CIS-FACTORIAL HepG2 Assay for M06 Transcription Factor (Internal Marker) (AID 2282950); details: HepG2 Attagene CIS-FACTORIAL M06 internal marker reporter; actives raise or lower the signal
Method in brief: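 Fluorescence-labelled RT-PCR products from cis-promoter reporter units, cut with HpaI and resolved by capillary electrophoresis, give the signal. Cells are human HepG2, dosed for 24 h. Serves as background control, fitted relative to DMSO.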

[17] = molecular target: Hepatocyte nuclear factor 6 (Homo sapiens) (UniProt Q9UBC0); experiment: ATG_HNF6_CIS: Attagene CIS-FACTORIAL HepG2 Assay for human Hepatocyte Nuclear Factor 6 (HNF6) (AID 2282952); details: HepG2 Attagene cis-factorial HNF6 reporter transcription; actives raise or lower the signal
Method in brief: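 Using cis-element reporters in HepG2 liver cells, the assay tracks endogenous factor-driven transcription 24 h post-dosing. Signal comes from 6-FAM-labelled, HpaI-digested RT-PCR fragments, with gain or loss scored against DMSO.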

[18] = molecular target: Heat shock factor protein 1 (Homo sapiens) (UniProt Q00613); experiment: ATG_HSE_CIS: Attagene CIS-FACTORIAL HepG2 Assay for human Heat Shock Transcription Factor 1 (HSE) (AID 2282953); details: HepG2 HSE cis-reporter, Attagene RNA transcription; actives raise or lower the signal
Method in brief: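 After a 24 h incubation with test chemical, transfected HepG2 cells were harvested for RNA; reporter transcripts were measured by RT-PCR and capillary electrophoresis. Values reflect gain or loss of signal relative to DMSO.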

[19] = ATG_MRE_CIS: Attagene CIS-FACTORIAL HepG2 Assay for human Metal Responsive Element (MRE) (AID 2282954); details: HepG2 MRE cis-reporter transcription, Attagene multiplex; actives raise or lower the signal
Method in brief: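 Readout: capillary electrophoresis of 6-FAM-labelled, HpaI-digested RT-PCR reporter products. System: HepG2 cells carrying transient multiplexed cis reporters, dosed 24 h. Analysis: bidirectional fit, DMSO baseline.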

[20] = molecular target: Hypoxia-inducible factor 1-alpha (Homo sapiens) (UniProt Q16665); experiment: ATG_HIF1a_CIS: Attagene CIS-FACTORIAL HepG2 Assay for human Hypoxia Inducible Factor 1 (HIF1A) (AID 2282951); details: HepG2 Attagene cis-factorial HIF1a reporter transcription; actives raise or lower the signal
Method in brief: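 Endogenous-TF cis reporter readout, human HepG2 cells, 24 h incubation; mRNA detected via RT-PCR and capillary electrophoresis fluorescence; DMSO-normalised bidirectional fitting.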

Chain of Transcription factor E2F1 (Homo sapiens) (Q01094 whole entry, looked up): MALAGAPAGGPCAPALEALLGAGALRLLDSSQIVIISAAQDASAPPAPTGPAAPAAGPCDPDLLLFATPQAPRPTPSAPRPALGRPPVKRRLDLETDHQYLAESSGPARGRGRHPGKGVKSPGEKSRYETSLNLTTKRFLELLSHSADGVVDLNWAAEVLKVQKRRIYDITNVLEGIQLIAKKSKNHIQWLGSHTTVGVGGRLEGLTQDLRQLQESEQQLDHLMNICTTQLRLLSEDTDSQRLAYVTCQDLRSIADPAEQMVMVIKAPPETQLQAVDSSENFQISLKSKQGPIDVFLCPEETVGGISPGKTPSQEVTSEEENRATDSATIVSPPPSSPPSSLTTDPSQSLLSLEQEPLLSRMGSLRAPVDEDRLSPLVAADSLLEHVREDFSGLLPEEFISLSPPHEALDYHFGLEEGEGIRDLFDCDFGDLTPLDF
Chain of Hepatocyte nuclear factor 6 (Homo sapiens) (Q9UBC0 whole entry, looked up, the tested form may be a part): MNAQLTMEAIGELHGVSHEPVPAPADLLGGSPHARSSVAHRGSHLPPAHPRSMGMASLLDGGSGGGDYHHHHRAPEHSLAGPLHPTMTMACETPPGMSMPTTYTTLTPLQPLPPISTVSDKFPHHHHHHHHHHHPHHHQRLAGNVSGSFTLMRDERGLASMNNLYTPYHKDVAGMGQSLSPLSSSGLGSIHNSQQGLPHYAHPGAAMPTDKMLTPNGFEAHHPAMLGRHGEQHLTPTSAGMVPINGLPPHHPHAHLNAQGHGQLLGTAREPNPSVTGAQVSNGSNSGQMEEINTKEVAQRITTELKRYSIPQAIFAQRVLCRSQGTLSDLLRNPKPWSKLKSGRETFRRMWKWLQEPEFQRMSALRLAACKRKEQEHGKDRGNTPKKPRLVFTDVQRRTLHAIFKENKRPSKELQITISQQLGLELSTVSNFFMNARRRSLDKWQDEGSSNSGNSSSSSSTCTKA
Chain of Bile acid receptor (Homo sapiens) (Q96RI1 whole entry, looked up): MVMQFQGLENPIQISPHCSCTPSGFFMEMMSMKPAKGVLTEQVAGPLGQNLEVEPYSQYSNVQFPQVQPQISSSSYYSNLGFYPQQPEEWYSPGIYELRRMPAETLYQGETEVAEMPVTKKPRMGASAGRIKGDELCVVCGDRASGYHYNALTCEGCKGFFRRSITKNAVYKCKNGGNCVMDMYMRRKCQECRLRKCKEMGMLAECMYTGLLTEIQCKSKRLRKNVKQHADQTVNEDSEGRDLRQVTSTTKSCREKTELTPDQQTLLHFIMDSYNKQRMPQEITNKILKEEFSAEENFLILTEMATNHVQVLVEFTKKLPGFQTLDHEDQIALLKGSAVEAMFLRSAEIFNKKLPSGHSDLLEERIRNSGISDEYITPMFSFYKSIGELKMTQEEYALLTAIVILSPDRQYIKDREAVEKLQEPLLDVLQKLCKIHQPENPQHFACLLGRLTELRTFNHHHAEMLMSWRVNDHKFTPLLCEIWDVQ
Chain of Heat shock factor protein 1 (Homo sapiens) (Q00613 whole entry, looked up): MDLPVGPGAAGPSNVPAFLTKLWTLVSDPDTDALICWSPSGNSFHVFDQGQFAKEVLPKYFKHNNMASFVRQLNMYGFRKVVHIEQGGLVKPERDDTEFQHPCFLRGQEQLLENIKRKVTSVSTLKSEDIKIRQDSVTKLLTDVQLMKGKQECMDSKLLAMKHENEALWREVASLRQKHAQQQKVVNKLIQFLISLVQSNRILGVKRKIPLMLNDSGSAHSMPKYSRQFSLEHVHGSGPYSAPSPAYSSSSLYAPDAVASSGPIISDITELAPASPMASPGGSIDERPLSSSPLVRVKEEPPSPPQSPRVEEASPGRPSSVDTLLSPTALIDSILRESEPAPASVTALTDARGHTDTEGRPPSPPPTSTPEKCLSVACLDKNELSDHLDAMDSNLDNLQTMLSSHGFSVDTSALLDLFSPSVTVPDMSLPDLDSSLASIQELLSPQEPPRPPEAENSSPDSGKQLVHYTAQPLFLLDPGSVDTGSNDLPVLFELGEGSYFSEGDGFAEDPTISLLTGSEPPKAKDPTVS
Chain of Hepatocyte nuclear factor 3-beta (Homo sapiens) (Q9Y261 whole entry, looked up, the tested form may be a part): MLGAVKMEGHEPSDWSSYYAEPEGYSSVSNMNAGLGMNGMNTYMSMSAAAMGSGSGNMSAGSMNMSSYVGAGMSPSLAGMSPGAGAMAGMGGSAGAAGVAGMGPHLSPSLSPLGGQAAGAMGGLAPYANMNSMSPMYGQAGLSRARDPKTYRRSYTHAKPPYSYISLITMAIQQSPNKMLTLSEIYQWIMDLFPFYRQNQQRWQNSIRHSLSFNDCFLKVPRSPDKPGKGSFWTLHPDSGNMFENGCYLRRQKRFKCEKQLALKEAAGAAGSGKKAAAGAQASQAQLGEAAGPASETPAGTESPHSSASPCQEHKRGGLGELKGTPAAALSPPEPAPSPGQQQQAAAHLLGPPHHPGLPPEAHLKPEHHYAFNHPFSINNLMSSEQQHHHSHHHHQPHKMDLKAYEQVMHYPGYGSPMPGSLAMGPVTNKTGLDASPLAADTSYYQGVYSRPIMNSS
Chain of Hypoxia-inducible factor 1-alpha (Homo sapiens) (Q16665 whole entry, looked up): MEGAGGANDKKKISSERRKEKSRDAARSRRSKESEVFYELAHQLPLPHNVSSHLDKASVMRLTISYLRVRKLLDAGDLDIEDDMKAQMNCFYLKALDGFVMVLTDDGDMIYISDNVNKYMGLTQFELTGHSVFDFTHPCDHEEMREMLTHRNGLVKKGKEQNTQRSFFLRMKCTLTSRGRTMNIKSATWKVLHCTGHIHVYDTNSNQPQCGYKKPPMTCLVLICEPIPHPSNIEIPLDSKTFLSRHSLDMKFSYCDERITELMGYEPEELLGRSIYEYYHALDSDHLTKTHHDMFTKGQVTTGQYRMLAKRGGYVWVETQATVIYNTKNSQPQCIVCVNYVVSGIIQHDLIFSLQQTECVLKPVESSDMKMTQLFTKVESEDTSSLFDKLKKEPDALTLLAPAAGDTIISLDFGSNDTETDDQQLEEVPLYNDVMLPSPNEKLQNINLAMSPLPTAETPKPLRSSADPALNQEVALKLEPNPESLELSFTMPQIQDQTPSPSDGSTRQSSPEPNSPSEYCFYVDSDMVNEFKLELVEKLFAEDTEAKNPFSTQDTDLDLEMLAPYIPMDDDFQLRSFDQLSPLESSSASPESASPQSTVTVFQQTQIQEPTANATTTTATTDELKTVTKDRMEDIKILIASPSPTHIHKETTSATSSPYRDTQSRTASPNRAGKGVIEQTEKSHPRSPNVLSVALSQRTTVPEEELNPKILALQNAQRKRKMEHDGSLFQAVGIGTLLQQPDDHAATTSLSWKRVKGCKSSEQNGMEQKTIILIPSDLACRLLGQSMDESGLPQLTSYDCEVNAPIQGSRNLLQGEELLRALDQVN

## OCCOc1ccccc1
[1]
  outcome: inactive
[2]
  outcome: inactive
[3]
  outcome: inactive
[4]
  outcome: inactive
[5]
  outcome: inactive
[6]
  outcome: inactive
[7]
  outcome: inactive
[8]
  outcome: inactive
[9]
  outcome: inactive
[10]
  outcome: inactive
[11]
  outcome: inactive
[12]
  outcome: inactive
[13]
  outcome: inactive
[14]
  outcome: inactive
[15]
  outcome: inactive
[16]
  outcome: inactive
[17]
  outcome: inactive
[18]
  outcome: inactive
[19]
  outcome: inactive

## COc1cc(OC)nc(NC(=O)NS(=O)(=O)c2cc(NC=O)ccc2C(=O)N(C)C)n1
[1]
  outcome: inactive
[2]
  outcome: inactive
[3]
  outcome: inactive
[4]
  outcome: inactive
[5]
  outcome: inactive
[6]
  outcome: inactive
[8]
  outcome: inactive
[9]
  outcome: inactive
[10]
  outcome: inactive
[11]
  outcome: inactive
[12]
  outcome: inactive
[13]
  outcome: inactive
[14]
  outcome: inactive
[15]
  outcome: inactive
[16]
  outcome: inactive
[20]
  outcome: inactive
[17]
  outcome: inactive
[18]
  outcome: inactive
[19]
  outcome: inactive

## COC(=O)c1ccccc1S(=O)(=O)NC(=O)N(C)c1nc(C)nc(OC)n1
[1]
  outcome: inactive
[2]
  outcome: inactive
[3]
  outcome: inactive
[4]
  outcome: inactive
[5]
  outcome: inactive
[6]
  outcome: inactive
[7]
  outcome: inactive
[8]
  outcome: inactive
[9]
  outcome: inactive
[10]
  outcome: inactive
[11]
  outcome: inactive
[12]
  outcome: inactive
[13]
  outcome: inactive
[14]
  outcome: inactive
[15]
  outcome: inactive
[16]
  outcome: inactive
[20]
  outcome: inactive
[17]
  outcome: inactive
[18]
  outcome: inactive
[19]
  outcome: inactive

## Oc1ccc(Cl)cc1Cc1ccccc1
[1]
  outcome: inactive
[2]
  AC50: 11.1 µM (active)
  outcome: inactive
[3]
  outcome: inactive
[4]
  AC50: 14.9 µM (active)
  outcome: inactive
[5]
  outcome: inactive
[8]
  outcome: inactive
[9]
  AC50: 20.4 µM (active)
  outcome: inactive
[10]
  AC50: 20.2 µM (active)
  outcome: inactive
[11]
  AC50: 16.4 µM (active)
  outcome: inactive
[13]
  outcome: inactive
[14]
  outcome: inactive
[15]
  outcome: inactive
[16]
  outcome: inactive
[17]
  outcome: inactive
[18]
  AC50: 17.3 µM (active)
  outcome: inactive
[19]
  AC50: 16 µM (active)
  outcome: inactive

## CC(C)N(C(=O)COc1nnc(C(F)(F)F)s1)c1ccc(F)cc1
[1]
  outcome: inactive
[2]
  outcome: inactive
[3]
  outcome: inactive
[4]
  outcome: inactive
[5]
  outcome: inactive
[6]
  outcome: inactive
[7]
  AC50: 15.6 µM (active)
[8]
  outcome: inactive
[9]
  outcome: inactive
[10]
  outcome: inactive
[11]
  outcome: inactive
[12]
  outcome: inactive
[13]
  outcome: inactive
[14]
  outcome: inactive
[15]
  outcome: inactive
[16]
  outcome: inactive
[17]
  outcome: inactive
[18]
  outcome: inactive
[19]
  outcome: inactive

## O=S1OCC2C(CO1)C1(Cl)C(Cl)=C(Cl)C2(Cl)C1(Cl)Cl (stereo not drawn)
[1]
  outcome: inactive
[2]
  outcome: inactive
[3]
  outcome: inactive
[4]
  outcome: inactive
[5]
  outcome: inactive
[6]
  AC50: 1.72 µM (active)
[8]
  outcome: inactive
[9]
  outcome: inactive
[10]
  outcome: inactive
[11]
  outcome: inactive
[12]
  outcome: inactive
[13]
  outcome: inactive
[14]
  outcome: inactive
[15]
  outcome: inactive
[16]
  outcome: inactive
[17]
  outcome: inactive
[18]
  outcome: inactive
[19]
  outcome: inactive
